# Only some compounds are listed: those with a hit (about 5.1% of all), similar ones and a draw of the others.
# KDM4E inh: JMJD2E (human) inhibition | JMJD2E catalytic domain, FDH-coupled NADH fluorescence (FDH is formaldehyde dehydrogenase) | 230,000 tested, 1.6% active | AID 2147 | Potency, µM (top dose mostly 57.1 µM), for the others: at the highest dose activity change, negative = inhibition, most hits filed as inhibitors | B2RXH2; active = well fitted inhibition curve with a large enough effect, not every such curve was filed as active; inconclusive = small, poorly fitted or top-dose-only effect, or another doubt; inactive = no such curve, though single readings can be large or run the other way;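 note: potency is the fitted concentration of half-maximal effect; 0% = wells with enzyme and -100% = buffer wells without enzyme; nearly all actives have a fitted effect of over 50% in size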
# Target sequence (B2RXH2 1-337 limits assumed): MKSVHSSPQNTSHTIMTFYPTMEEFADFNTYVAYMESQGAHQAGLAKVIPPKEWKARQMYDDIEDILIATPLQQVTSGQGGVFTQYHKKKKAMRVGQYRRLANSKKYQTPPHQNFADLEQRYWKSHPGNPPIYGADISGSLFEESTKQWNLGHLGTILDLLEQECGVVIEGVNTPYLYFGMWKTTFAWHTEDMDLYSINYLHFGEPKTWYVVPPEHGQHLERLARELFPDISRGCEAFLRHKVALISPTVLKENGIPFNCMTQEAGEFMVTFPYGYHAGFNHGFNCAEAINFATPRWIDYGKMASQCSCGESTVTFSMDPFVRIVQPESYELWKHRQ
# PNC inhibitor: perinucleolar compartment assembly inhibition. PC3M PTB-GFP, PNC prevalence imaging, 16 h; active compounds read low. 140,000 tested, 3.1% active. activity change (PNC), negative = inhibition, % at 10 µM;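 active = readout at or below -70, meaning at least 70% loss of cells showing the perinucleolar compartment, a nuclear body marking cancer cells; inconclusive = readout between -30 and a set limit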;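 note: plate controls were DMSO wells for no effect and camptothecin positive control wells for full effect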
#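 PC3M cells stably expressing PTB-GFP, 750–1000 cells/well, treated 16 h at 37 °C with compound (23 nl of library stock), in duplicate. After paraformaldehyde fixation and Hoechst stain, imaged at 20x; PNC prevalence scored by image analysis.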
# Tau FP inhib: blocks human tau fibril formation measured by polarization; AID 1468; P10636; Potency, µM (highest dose often 57.7 µM), for the others: at the top dose activity, negative = inhibition, actives largely listed as inhibitors; 280,000 tested, 0.39% active; K18 P301L tau heparin fibrillization, Alexa594 FP, 6 h; note: potency is the fitted concentration of half-maximal effect; nearly all actives have a fitted effect of over 55% in size
# Target sequence (P10636 561-689 P618L limits assumed): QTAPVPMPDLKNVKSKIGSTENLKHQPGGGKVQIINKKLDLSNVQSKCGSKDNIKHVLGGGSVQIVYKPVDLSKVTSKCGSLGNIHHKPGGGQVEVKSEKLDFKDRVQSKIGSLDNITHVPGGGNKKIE
#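 Human tau K18 […] P301L fragment, 15 uM unlabeled plus 0.24 uM Alexa 594-labeled tau (final), with compound and 20 uM heparin in 100 mM sodium acetate pH 7; 6 hr at 37 C, then Alexa 594 FP read.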
# Tau fluor cs: counter-screen for tau fibril formation inhibitors; 280,000 tested, 0.93% active; tau K18 P301L Alexa594 fluorescence, heparin fibrillization; Potency, µM (series often up to 57.7 µM), for inactives: top-dose activity change, negative = decrease; note: potency is the fitted concentration of half-maximal effect; nearly all actives have a fitted effect of over 55% in size
#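 Human tau K18 P301L (15 uM unlabeled, 0.24 uM Alexa 594-labeled) in 100 mM sodium acetate pH 7 with 20 uM heparin, 6 hr at 37 C. ThT 30 uM added, 1 hr ambient; Alexa 594 FP and total fluorescence read at 555/632 nm.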
# Tau fibril ThT: blocks human tau fibril formation measured by thioflavin T; P10636; recombinant tau K18 P301L (four-repeat tau fragment), heparin-induced fibrillization, ThT fluorescence; Potency, µM (highest dose often 57.4 µM), without a hit: at the highest dose activity, negative = inhibition, usual class: inhibitors; 270,000 tested, 2.1% active; AID 1460; note: potency is the fitted concentration of half-maximal effect; nearly all actives have a fitted effect of over 55% in size
#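 Heparin-induced (20 uM) aggregation of recombinant human K18 P301L tau, 15 uM unlabeled with 0.24 uM labeled, pH 7 acetate buffer, 6 hr at 37 C with compound. Fibrils quantified by 30 uM ThT fluorescence after 1 hr ambient incubation.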
# NPSR antag: blocks cAMP signaling of the human neuropeptide S receptor. CHO-NPSR cells, cAMP TR-FRET, antagonist mode. Q6W5P4. 220,000 tested, 1% active. Potency, µM (series often up to 38.3 µM), for the others: at the top dose activity change, negative = inhibition, usual class: inhibitors. AID 1461; note: potency is the fitted concentration of half-maximal effect; nearly all actives have a fitted effect of over 50% in size
# An asterisk follows results filed as active; u = inconclusive; x = no result given; [ ] = dose if it differs, or a comment. Unless noted, calls come from the whole dose curve; as a rule, active = well fitted curve in the direction sought with a large enough effect; inconclusive = small, poorly fitted or top-dose-only effect, or another doubt; inactive = no such curve, though single readings can be large; an effect the other way counts as inactive or inconclusive. Unless noted, % is set by controls: 0 for no effect and ±100 for the full control effect.
SMILES,KDM4E inh,PNC inhibitor,Tau FP inhib,Tau fluor cs,Tau fibril ThT,NPSR antag
CCNS(=O)(=O)c1ccc(NC(=O)Nc2ccccc2OC)cc1,-5%,x,-10%,-30%,-7%,19%
COc1ccc2c(c1)sc1nc(-c3ccccc3)cn12,2%,-96*,-13%,-26%,u,17%[46.1 µM]
CCOC(=O)CSc1nnc(-c2ccccc2)o1,3%,37,-6%,-6%,-6%,0%
CC(N)=NCCCC(N)C(=O)O (stereo unspecified),-6%,x,5%,3%,1%,-11%[46.1 µM]
Cc1ccc(NC(=O)CN2C(=O)C(c3ccccc3)=NC2(C)C)cc1C,x,x,-2%,-1%,10%,x
O=C1CC(Nc2ccc(N3CCOCC3)cc2)C(=O)N1c1ccccc1 (stereo unspecified),-29%,11,-5%,-19%,16µM*,-14%[46.1 µM]
Cn1c(=O)n(C)c2cc(N3CCOCC3)c(NC(=O)c3ccc(Cl)cc3)cc21,x,x,3%,-7%,-6%,x
Cc1ccc(NC(=O)c2oc3ccc(S(=O)(=O)N4CCCCC4)cc3c2C)c(C)c1,x,x,1%,4%,8%,x
O=C(N/N=C1/C(=O)c2cccc3cccc1c23)c1ccc(Cl)cc1,0%,2,9%,-19%,4.5µM*,u
COc1cccc(-n2cc(C(=O)Oc3cccc(C(F)(F)F)c3)c3ccccc3c2=O)c1,x,x,-9%,-17%,-12%,x
Cc1c(NC(=O)COC(=O)c2cc(-c3ccc(-c4ccccc4)cc3)nc3ccccc23)c(=O)n(-c2ccccc2)n1C,u,-113*,-9%,-22%,-12%,-15%
Cc1ccc(C)c(NC(=O)CNS(=O)(=O)c2ccccc2)c1,-5%,-80*,-6%,0%,0%,3%[46.1 µM]
COc1cc(Cl)c(C)cc1NC(=O)C1CCN(c2nc3ccccc3n3cccc23)CC1,x,x,0%,-28%,u,x
Fc1ccccc1CSc1ncn[nH]1,-17%,-100*,4%,5%,6%,1%[46.1 µM]
Cc1ccc(-c2nnc(SCC(=O)NC(C)(C)C)nc2-c2ccc(C)cc2)cc1,x,x,3%,-6%,0%,x
COCc1cc(C)nc(OCC(=O)N/N=C/c2ccc(O)cc2O)c1C#N,25µM*,x,-3%,-11%,-11%,2%
COC(=O)/C(=C(/F)Sc1cc(C)c(O)c(C)c1)C(F)(F)F,-2%,-4,u,13µM*[quencher],u,-22%[46.1 µM]
CSC1=NSC2=NC(=O)/C(=C/c3coc4ccccc4c3=O)C(=N)N12,u,6,u,u,18µM*,-41%
CCCOc1ccccc1C(=O)Nc1nc2c(s1)CCCC2,x,x,-4%,-12%,-12%,x
CCCCCCC1CC(CC(=O)Nc2ccc([N+](=O)[O-])cc2)C(=O)O1 (stereo unspecified),10%,-104*,-1%,u,-1%,-33%
Cc1nn(-c2ccccc2)c(Cl)c1/C=N/Nc1ccc(S(=O)(=O)Nc2ccccc2C(=O)O)cc1[N+](=O)[O-],-10%,27,13%,u,8.9µM*,-19%[46.1 µM]
Cc1ccc(S(=O)(=O)c2cnc(SCC(=O)Nc3cc(C)cc(C)c3)nc2N)cc1,x,x,u,-25%,u,x
COc1cc(OC)c2c(-c3cccc(-c4ccc(O)cc4)c3)cc(=O)oc2c1,x,x,u,22µM*[quencher],u,x
N=C1S/C(=C\c2ccc(-c3cccc(Cl)c3)o2)C(=O)N1c1nccs1,9%,-17,5%,-25%,3.5µM*,-30%
CC(C)Sc1nc2sc(-c3ccccc3)cc2c(=O)n1N,-2%,-106*,-2%,2%,-2%,3%[46.1 µM]
COc1ccnc(CSC(N)=Nc2ccccc2OC)c1,0%,-81*,u,-19%,32µM*,-8%[46.1 µM]
COc1cc(/C=N\Nc2nc3ccccc3o2)cc(OC)c1OC,-26%,-4,5%,-26%,u,-3%[46.1 µM]
COc1ccc(Cl)cc1NC(=O)CSc1nc2c([nH]c3ccccc32)c(=O)n1-c1ccccc1,x,x,u,-28%,-7%,x
Cc1cc(C)n(CCC(=O)N/N=C/c2ccc(O)cc2O)n1,14µM*,1,8%,1%,7%,-6%[46.1 µM]

# From PubChem
